ADAM10 inh: inhibitors of human ADAM10; inhibition, % at 7 µM; recombinant ADAM10, EDANS/DABCYL FRET peptide cleavage, 3 h; 0.62% of 370,000 active;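 active means inhibition above a per-campaign cutoff equal to the mean of compounds falling between control-based bounds plus 3 SD, cut at about 20% in these data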;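 further: 0% = DMSO wells while the 100% control is not disclosed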
ADAM17 inh: inhibitors of human ADAM17. inhibition, % at 6.95 µM. recombinant ADAM17, EDANS/DABCYL FRET peptide cleavage. 0.83% of 370,000 active;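 active means inhibition above the mean of compounds lying between control limits plus 3 SD, set per campaign, cut at about 8.5% in these data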;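 further: 0% = DMSO-only wells as the low control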
FGF22 binding: binders of recombinant human FGF22 by thermal shift; SYPRO orange fluorescence; percent of sucrose octasulfate shift, DMSO zero; activity (Tm shift, normalised), % at 9.99 µM; 1.5% of 340,000 active; AID 651658;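 active means mean Tm shift, scaled 0 neutral to 100 positive control, at about 1.3% or above, every replicate too, limit read from the data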
Target sequence (Q9HCT0 whole entry, looked up): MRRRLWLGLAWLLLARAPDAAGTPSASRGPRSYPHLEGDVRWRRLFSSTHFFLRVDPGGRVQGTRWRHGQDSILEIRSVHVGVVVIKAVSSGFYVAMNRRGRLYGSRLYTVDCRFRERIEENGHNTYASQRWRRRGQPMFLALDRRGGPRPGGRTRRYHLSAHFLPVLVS
proKLK7 act: activates the human kallikrein-7 zymogen; purified proKLK7, EDANS-DABCYL substrate fluorescence; 100% is mature enzyme control, 0% vehicle; activation, % at 7 µM; 0.9% of 370,000 active; AID 652039;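 active means activation above the mean of all tested compounds plus 3 SD, computed per campaign excluding outliers beyond control limits, cut at about 13% in these data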
Ecoli rRNA inh: inhibits bacterial ribosomal RNA function over humanized ribosomes; E. coli WT GFP vs humanized-ribosome RFP mutants, fluorescence, 24 h; stronger effect = lower value; DMSO median 0, no signal -100; GFP signal change (wild-type ribosome), % (concentration not given with the values); 1.6% of 350,000 active;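 active means significant combined selectivity score with lowered wild-type GFP, culture density cut under 30%, mutant RFP and density less affected; inactive means any of these conditions unmet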
An asterisk follows results filed as active; i = inactive; nt = no result shown. Most compounds without a hit are left out; they make up all but 3.8% or so of the library.

SMILES	ADAM10 inh	ADAM17 inh	FGF22 binding	proKLK7 act	Ecoli rRNA inh
COc1ccc(CC(=O)OCC(=O)Nc2ccc3c(c2)OCO3)cc1	4	-1	43*	0	2
O=C(C[C@H]1CC[C@@H]2[C@H](COC[C@@H](O)CN2C(=O)Nc2cc(Cl)cc(Cl)c2)O1)N1CCOCC1	nt	nt	0	nt	-34*
O=c1[nH]cccc1-c1nc2ccccc2n1Cc1ccc(F)cc1	i	-410	0	7	-5
CC(C)(C)c1ccc(CC(=O)N2CCC2(C)C(=O)NS(=O)(=O)c2cccc(C#N)c2)cc1 (centres undefined)	-5	-4	0	0	4
COc1ccc(C(=O)Nc2ccc3ccccc3c2)cc1	3	-1	0	0	8
Cc1ccc2[nH]cc(C(=O)NCc3cccs3)c(=O)c2c1	-7	2	0	0	-24*
CC(C)CN(CC(C)C)C(=O)c1cccc(S(=O)(=O)N2CCc3ccccc32)c1	7	4	44*	0	nt
CC1(C)CC(=O)C=C(c2ccc(COC(=O)c3ccccc3)cc2)C1=O	-6	-4	0	0	-20*
Cc1c(-n2c(SCC(C)C)nc3ccccc3c2=O)c(=O)n(-c2ccccc2)n1C	3	-1	0	1	-26*
COC(=O)[C@]12C[C@H](CC(=O)NCc3ccccc3)C(=O)N(CCc3ccc(OC)c(OC)c3)C1=C[C@H](COCc1ccccc1)O[C@@H]2C	-1	-2	nt	1	nt
C[C@H]1CCCCO[C@@H](CN(C)Cc2ccc(C(=O)O)cc2)[C@@H](C)CN([C@@H](C)CO)C(=O)c2cc(NS(=O)(=O)c3ccc(Cl)cc3)ccc2O1	nt	nt	0	nt	2
Cc1ccccc1OCC(=O)NNC=O	10	3	43*	0	8
O=C(NC1Cc2ccccc2C1)[C@@H]1[C@@H](CO)[C@@H]2Cn3c(cccc3=O)[C@@H]2N1C(=O)C1CC1	nt	nt	0	nt	1
CC1(C(=O)NCCc2c[nH]c3ccccc23)CCN1CC1CCCCC1 (centres undefined)	3	-1	0	0	-23*
N#CCCn1cc(C(=O)Nc2ccc(C(=O)O)cc2)c(-c2cccs2)n1	-4	-1	1	0	2
CC(Cc1ccccc1)NC(=O)CC(c1ccccc1)c1ccccc1O (centres undefined)	6	1	0	0	-39
S=C(NCCc1ccccc1)Nc1ccc(Cl)cc1	0	1	1.5*	0	-54
Cc1ccc2nc(SCC(=O)Nc3ccc4[nH]c(=O)[nH]c4c3)[nH]c2c1	-10	-4	0	0	2
O=S(=O)([N-]c1nc2ccccc2nc1-[n+]1ccccc1)c1ccc(F)cc1	-4	1	45*	0	7
C=CCNS(=O)(=O)c1cccc2cc(C(=O)O)c(O)cc12	-159	-39	nt	27*	nt
NC(=S)Nc1cccc2cc3ccccc3cc12	-452	-142	nt	6	nt
O=C(Nc1cccc(Cl)c1)N1C[C@H]2[C@@H](c3ccccc31)[C@H](CO)N2CC1CCCCC1	nt	nt	0	nt	-58*
C[C@@H]1CN([C@@H](C)CO)C(=O)c2cccc(NC(=O)NC3CCCCC3)c2O[C@@H]1CN(C)S(C)(=O)=O	nt	nt	0	nt	-5
Cc1ccc(S(=O)(=O)N2CCOCC2)cc1NC(=O)COC(=O)c1ccc(Br)cc1	-9	-4	0	-1	5
CCCC/C(O)=C1\C(=O)CC(C)(C)CC1=Nc1ccc(N)cc1	-2	-2	43*	0	12
COc1cccc(C(=O)NNC(=O)CCc2ccccc2)c1	2	0	43	0	-21*

Compound activity (PubChem)
